Screening data: PubChem BioAssay, Broad Institute
TcdB GH inh: blocks C. difficile toxin B glycohydrolase activity; P18177; inhibition, % at 9.99 µM; TcdB glycohydrolase enzymatic assay, plate reader; 0.24% of 350,000 active; in the data active means inhibition above about 10%
Mtb BioA inh: blocks M. tuberculosis BioA enzyme activity. purified M. tuberculosis BioA enzyme, plate reader. AID 602481. 0.096% of 360,000 active. inhibition, % at 9.99 µM; in the data active means inhibition above about 40%
Yp Topo-I inh: inhibitors of Yersinia pestis topoisomerase I | Y. pestis Topo-I cleavage product accumulation, plate reader | activity, % at 10 µM | 0.064% of 360,000 active; in the data active means activity above about 50%, passing the limit was not always enough
FadD28 FP inh: inhibitors of Mycobacterium tuberculosis FadD28 bisubstrate binding; FadD28 bisubstrate probe binding, fluorescence polarization; AID 588549; 0.22% of 360,000 active; inhibition, % at 12.5 µM; in the data active means inhibition above about 8.5%, passing the limit was not always enough
Vc quorum ag-1: quorum light induction in luxS cqsA deficient V. cholerae. V. cholerae BH1578 lux reporter, luminescence, 6 h. activation, % at 18.7 µM. 0.16% of 350,000 active. AID 588436; in the data active means activation mostly above about 9.7%, no sharp cut-off
Vc quorum ag-2: quorum light induction in BH1578 reporter strain. activation, % at 50 µM. shares compounds with Vc quorum ag-1. 620 tested, under 10 active. V. cholerae BH1578 lux reporter, luminescence, 6 h; call rule not given here
An asterisk follows results filed as active; i = inactive; . = no result given. Shown are actives, neighbours in structure and some others; about 0.58% of the full set was active somewhere.

SMILES	TcdB GH inh	Mtb BioA inh	Yp Topo-I inh	FadD28 FP inh	Vc quorum ag-1	Vc quorum ag-2
Clc1ccc(-c2cc(COc3ccc4ccccc4c3)no2)cc1	.	.	-4	1	12	0
O=C(NCc1nc(-c2ccccc2)no1)c1cccs1	0	1	-4	-2	179*	45
O=C(c1cc(-c2ccc3c(c2)OCO3)on1)N1CCN(c2ccc(F)cc2)CC1	.	-2	2	0	12	0
Cn1cc(C(=O)C(=O)NC2CC2)c2ccccc21	0	-2	3	0	-3	.
CC(=O)Oc1ccc(-c2ccc(C(=O)O)cc2)cc1	.	0	2	0	25*	0
Cc1cccc(NC(=O)CS(=O)(=O)c2cn(C)c3ccccc23)c1C	.	-4	-2	0	17*	0
O=C(COC(=O)/C=C/c1ccccc1)NC1CCCC1	-2	-2	2	-1	529*	476
O=C(CNc1ccccc1)N/N=C/c1ccc([N+](=O)[O-])cc1	.	.	2	0	0	.
COc1ccc(CNC(=S)Nc2ccc(OC)cc2)cc1	.	.	7	0	0	.
O=C(N1CCN(c2ccccc2F)CC1)C12CC3CC(CC(C3)C1)C2	.	0	27	-1	1	.
CO[C@H]1CN(C)C(=O)c2cc(NC(=O)Nc3ccccc3)ccc2OC[C@@H](C)N(C(=O)Nc2c(C)noc2C)C[C@H]1C	-1	0	.	.	.	.
O=C(NCCC(=O)N1CCCCC1)c1ccc(Br)cc1	0	-1	3	0	11	6
CN(C)c1ccc(/C=C2\C(=O)NC(=O)N(Cc3ccc(F)cc3)C2=O)cc1	0	1	-5	-2	0	.
Cc1cccc(NC(=O)CN2C(=O)N/C(=C/c3cc(C)n(C)c3C)C2=O)c1	1	.	-4	0	-1	.
CC(=O)c1ccc(Oc2cc(C)nc(NCc3ccccc3)n2)cc1	.	7	32	0	25*	1
Cc1cccc(NC(=S)N(CCCN2CCOCC2)Cc2cn(C)c3ccccc23)c1	.	-2	-3	-3	-1	.
COc1ccc(S(=O)(=O)/N=C2/NC(=O)/C(=C\c3ccco3)S2)cc1	.	.	3	8	0	.
Cc1ccc(S(=O)(=O)N2Cc3ccccc3CC2C(=O)Nc2ccc3c(c2)OCO3)cc1 (stereo not given)	.	0	1	-4	3	2
Cn1c(=O)oc2cc(S(=O)(=O)N3CCN(c4ccc(F)cc4)CC3)ccc21	.	-1	0	1	97*	4
Cc1ccc(C)c(N2CCN(C(c3ccc(N(C)C)cc3)c3nnnn3C(C)(C)C)CC2)c1 (stereo not given)	.	0	2	0	38*	0
O=C(COC(=O)/C=C/c1ccc(OC(F)F)cc1)NC1CCCCCC1	1	0	-2	1	9.5*	0
O=C(OCC(=O)c1c[nH]c2ccccc12)c1cccc(S(=O)(=O)N2CCCCCC2)c1	0	-1	-4	5	i	.
NS(=O)(=O)c1ccc(N=Nc2c(O)c(C(=O)O)cc3ccccc23)cc1	0	0	-17	5	-1	.
Cc1cc(C(C)(C)C)oc1C(=O)OCC(=O)NC1CCCCC1	-2	.	3	-1	145*	26
O=C(Nc1ccccc1)N1C[C@H]2[C@@H](c3ccccc31)[C@H](CO)N2Cc1ccccc1Cl	2	-4	.	.	.	.
SMILES	TcdB GH inh	Mtb BioA inh	Yp Topo-I inh	FadD28 FP inh	Vc quorum ag-1	Vc quorum ag-2
O=C(NCC[C@H]1CC[C@H](NS(=O)(=O)c2ccccc2)[C@@H](CO)O1)c1ccc2c(c1)OCO2	0	0	.	.	.	.
COCc1[nH]nc2c1C1(CCC3(CC1)OCCO3)C(C#N)=C(N)O2	.	1	-4	-4	17*	0
COc1ccccc1NC(=O)Cc1csc(NC(=S)Nc2ccccc2)n1	.	1	1	-10	14	0
COc1ccc(N2Cc3ccc(OC)c(OC)c3C2=O)cc1	1	0	-9	-1	i	.
C[C@@H]1CCCCO[C@@H](CN(C)C(=O)NC2CCCCC2)[C@@H](C)CN([C@H](C)CO)C(=O)c2cc(NC(=O)Nc3ccc4c(c3)OCO4)ccc2O1	0	-2	.	.	.	.
Cc1ccc(S(=O)(=O)Nc2ccc3c(c2)C(=O)N([C@@H](C)CO)C[C@@H](C)[C@@H](CN(C)S(=O)(=O)c2ccc(C)cc2)OCCCC[C@H](C)O3)cc1	1	-5	.	.	.	.
COc1cc(C(=O)Nc2ccc(NC(=O)C(C)C)nc2)cc(OC)c1OC	.	1	4	-3	6.7*	0
C[C@@H]1CN([C@H](C)CO)C(=O)c2cc(NC(=O)NC3CCCCC3)ccc2O[C@@H]1CN(C)C(=O)Nc1ccccc1	-2	-2	.	.	.	.
